# Where “and” joins values, the source holds several entries; their conditions need not be identical. Equal entries are not always repeated. Where two headings read alike, the source gives them in different places.
# What was measured:
# Conditions in all cases: n = 1
# NEK7 = tested on: NEK7
# NEK9 = tested on: NEK9
# NIK = tested on: T1, NIK
# T1 construct: gene MAP3K14
# NIM1 = tested on: T2, NIM1
# T2 construct: gene MGC42105
# NLK = tested on: NLK
# OSR1 = tested on: T3, OSR1
# T3 construct: gene OXSR1
# PAK1 = tested on: PAK1
# PAK2 = tested on: PAK2
# PAK3 = tested on: PAK3
# PAK6 = tested on: PAK6
# PAK7 = tested on: PAK7
# PCTK3 = tested on: T4, PCTK3
# T4 construct: gene CDK18
# PDGFRA = tested on: PDGFRA
# PDGFRB = tested on: PDGFRB
# PDPK1 = tested on: PDPK1
# PFTAIRE2 = tested on: PFTAIRE2
# PFTK1 = tested on: T5, PFTK1
# T5 construct: gene CDK14
# PAK4 = tested on: PAK4
# PCTK1 = tested on: T6, PCTK1
# T6 construct: gene CDK16
# PCTK2 = tested on: T7, PCTK2
# T7 construct: gene CDK17
# [1] = concentration: 1 μM,replicates: in singlicate, 1 µM
# [2] = concentration: 1 μM, replicates: in singlicate
# 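Note: KINOMEscan kinase panel screen.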
compound,measurement,setting,value
CSc1nn2c(=O)cc(N3CCOCC3)nc2n1Cc1cccc(C(F)(F)F)c1C [GSK2363608],%Inh,NEK7; [1],3% and 0%
same,%Inh,NEK9; [1],22% and 2%
same,%Inh,NIK; [1],0% and 6%
same,%Inh,NIM1; [1],2% and 12%
same,%Inh,NLK; [1],2% and 37%
same,%Inh,OSR1; [1],15% and 7%
same,%Inh,PAK1; [1],0% and 38%
same,%Inh,PAK2; [1],0% and 37%
same,%Inh,PAK3; [1],8% and 0%
same,%Inh,PAK6; [1],12% and 0%
same,%Inh,PAK7; [1],1% and 0%
same,%Inh,PCTK3; [1],0% and 5%
same,%Inh,PDGFRA; [1],15% and 0%
same,%Inh,PDGFRB; [1],12% and 8%
same,%Inh,PDPK1; [1],7% and 0%
same,%Inh,PFTAIRE2; [1],23% and 6%
same,%Inh,PFTK1; [1],21% and 6%
Cc1cc(-c2ccc3c(c2)CC[C@@H](N[C@@H](C)c2ccccc2)C3)cnc1N.Cl [GW412617],%Inh,NEK7; [2],9%
same,%Inh,NEK9; [2],0%
same,%Inh,NIK; [2],77%
same,%Inh,NIM1; [2],22%
same,%Inh,NLK; [2],0%
same,%Inh,OSR1; [2],8%
same,%Inh,PAK1; [2],0%
same,%Inh,PAK2; [2],16%
same,%Inh,PAK3; [2],0%
same,%Inh,PAK4; [2],36%
same,%Inh,PAK6; [2],5%
same,%Inh,PAK7; [2],15%
same,%Inh,PCTK1; [2],6%
same,%Inh,PCTK2; [2],0%
same,%Inh,PCTK3; [2],0%
same,%Inh,PDGFRA; [2],0%
same,%Inh,PDGFRB; [2],75%
same,%Inh,PDPK1; [2],22%
same,%Inh,PFTAIRE2; [2],6%
same,%Inh,PFTK1; [2],0%
Cc1ccc(NC(=O)Nc2cccc(C(F)(F)F)c2)cc1 [GSK955403],%Inh,NEK7; 1 µM,0%
same,%Inh,NEK9; 1 µM,0%
same,%Inh,NIK; 1 µM,8%
same,%Inh,NIM1; 1 µM,0%
same,%Inh,NLK; 1 µM,15%
same,%Inh,OSR1; 1 µM,0%
same,%Inh,PAK1; 1 µM,24%
same,%Inh,PAK2; 1 µM,5%
same,%Inh,PAK3; 1 µM,0%
same,%Inh,PAK4; 1 µM,4%
same,%Inh,PAK6; 1 µM,36%
same,%Inh,PAK7; 1 µM,1%
same,%Inh,PCTK1; 1 µM,0%
same,%Inh,PCTK2; 1 µM,2%
same,%Inh,PCTK3; 1 µM,0%
same,%Inh,PDGFRA; 1 µM,0%
same,%Inh,PDGFRB; 1 µM,45%
same,%Inh,PDPK1; 1 µM,14%
same,%Inh,PFTAIRE2; 1 µM,1%
same,%Inh,PFTK1; 1 µM,5%
CN1C(=O)C(Nc2ccc(Cl)c(C(=O)O)c2)=C(c2ccc(Cl)cc2)C1=O [SB-404290],%Inh,NEK7; [2],15%
same,%Inh,NEK9; [2],10%
same,%Inh,NIK; [2],0%
same,%Inh,NIM1; [2],9%
same,%Inh,NLK; [2],17%
same,%Inh,OSR1; [2],13%
same,%Inh,PAK1; [2],0%
same,%Inh,PAK2; [2],18%
same,%Inh,PAK3; [2],22%
same,%Inh,PAK4; [2],0%
same,%Inh,PAK6; [2],0%
same,%Inh,PAK7; [2],10%
same,%Inh,PCTK1; [2],0%
same,%Inh,PCTK2; [2],6%
same,%Inh,PCTK3; [2],0%
same,%Inh,PDGFRA; [2],27%
same,%Inh,PDGFRB; [2],0%
same,%Inh,PDPK1; [2],0%
same,%Inh,PFTAIRE2; [2],11%
same,%Inh,PFTK1; [2],0%
Cc1cccc(-c2nc(C)cc(Nc3ccncc3)n2)n1 [GSK257997],%Inh,NEK7; [2],0%
same,%Inh,NEK9; [2],46%
same,%Inh,NIK; [2],10%
same,%Inh,NIM1; [2],6%
same,%Inh,NLK; [2],30%
same,%Inh,OSR1; [2],10%
same,%Inh,PAK1; [2],44%
same,%Inh,PAK2; [2],41%
same,%Inh,PAK3; [2],32%
same,%Inh,PAK4; [2],23%
same,%Inh,PAK6; [2],0%
same,%Inh,PAK7; [2],0%
same,%Inh,PCTK1; [2],9%
same,%Inh,PCTK2; [2],0%
same,%Inh,PCTK3; [2],15%
same,%Inh,PDGFRA; [2],0%
same,%Inh,PDGFRB; [2],11%
same,%Inh,PDPK1; [2],0%
same,%Inh,PFTAIRE2; [2],14%
same,%Inh,PFTK1; [2],24%
Cl.NC(=O)c1cccc(Nc2nccc(Nc3ccc(Oc4cccc(Cl)c4)c(Cl)c3)n2)c1 [GW659008],%Inh,NEK7; [2],16%
same,%Inh,NEK9; [2],3%
same,%Inh,NIK; [2],27%
same,%Inh,NIM1; [2],29%
same,%Inh,NLK; [2],21%
same,%Inh,OSR1; [2],8%
same,%Inh,PAK1; [2],9%
same,%Inh,PAK2; [2],9%
same,%Inh,PAK3; [2],33%
same,%Inh,PAK4; [2],0%
same,%Inh,PAK6; [2],0%
same,%Inh,PAK7; [2],5%
same,%Inh,PCTK1; [2],0%
same,%Inh,PCTK2; [2],7%
same,%Inh,PCTK3; [2],9%
same,%Inh,PDGFRA; [2],0%
same,%Inh,PDGFRB; [2],68%
same,%Inh,PDPK1; [2],0%
same,%Inh,PFTAIRE2; [2],4%
same,%Inh,PFTK1; [2],8%
Cc1cccc(-c2nc(Nc3cccc(C(N)=O)c3)c3ccccc3n2)n1 [GW876019],%Inh,NEK7; [2],0%
same,%Inh,NEK9; [2],15%
same,%Inh,NIK; [2],0%
same,%Inh,NIM1; [2],0%
same,%Inh,NLK; [2],0%
same,%Inh,OSR1; [2],0%
same,%Inh,PAK1; [2],16%
same,%Inh,PAK2; [2],21%
same,%Inh,PAK3; [2],49%
same,%Inh,PAK4; [2],17%
same,%Inh,PAK6; [2],0%
same,%Inh,PAK7; [2],0%
same,%Inh,PCTK1; [2],0%
same,%Inh,PCTK2; [2],0%
same,%Inh,PCTK3; [2],0%
same,%Inh,PDGFRA; [2],0%
same,%Inh,PDGFRB; [2],5%
same,%Inh,PDPK1; [2],0%
same,%Inh,PFTAIRE2; [2],20%
same,%Inh,PFTK1; [2],0%
O=C(Nc1ccc2c(c1)OCO2)NC1CCN(c2ccnc(Nc3ccc(F)cc3)n2)C1 (centres unmarked) [GSK1379724],%Inh,NEK7; [2],0%
same,%Inh,NEK9; [2],0%
same,%Inh,NIK; [2],0%
same,%Inh,NIM1; [2],46%
same,%Inh,NLK; [2],12%
same,%Inh,OSR1; [2],0%
same,%Inh,PAK1; [2],18%
same,%Inh,PAK2; [2],37%
same,%Inh,PAK3; [2],0%
same,%Inh,PAK4; [2],0%
same,%Inh,PAK6; [2],22%
same,%Inh,PAK7; [2],0%
same,%Inh,PCTK1; [2],3%
same,%Inh,PCTK2; [2],0%
same,%Inh,PCTK3; [2],3%
same,%Inh,PDGFRA; [2],0%
same,%Inh,PDGFRB; [2],31%
same,%Inh,PDPK1; [2],0%
same,%Inh,PFTAIRE2; [2],8%
same,%Inh,PFTK1; [2],8%
CCn1c(-c2cccnc2O)nc2cnccc21 [SB-736715],%Inh,NEK7; [2],0%
same,%Inh,NEK9; [2],0%
same,%Inh,NIK; [2],27%
same,%Inh,NIM1; [2],0%
same,%Inh,NLK; [2],0%
same,%Inh,OSR1; [2],0%
same,%Inh,PAK1; [2],0%
same,%Inh,PAK2; [2],0%
same,%Inh,PAK3; [2],0%
same,%Inh,PAK4; [2],32%
same,%Inh,PAK6; [2],0%
same,%Inh,PAK7; [2],3%
same,%Inh,PCTK1; [2],0%
same,%Inh,PCTK2; [2],0%
same,%Inh,PCTK3; [2],0%
same,%Inh,PDGFRA; [2],0%
same,%Inh,PDGFRB; [2],0%
same,%Inh,PDPK1; [2],0%
same,%Inh,PFTAIRE2; [2],11%
same,%Inh,PFTK1; [2],0%
Cc1nnc(-c2ccc3occ(-c4ccc(S(C)=O)cc4)c3c2)[nH]1 (centres unmarked),%Inh,NEK7; [2],22%
same,%Inh,NEK9; [2],25%
same,%Inh,NIK; [2],0%
same,%Inh,NIM1; [2],0%
same,%Inh,NLK; [2],17%
same,%Inh,OSR1; [2],6%
same,%Inh,PAK1; [2],28%
same,%Inh,PAK2; [2],36%
same,%Inh,PAK3; [2],17%
same,%Inh,PAK4; [2],8%
same,%Inh,PAK6; [2],13%
same,%Inh,PAK7; [2],5%
same,%Inh,PCTK1; [2],8%
same,%Inh,PCTK2; [2],0%
same,%Inh,PCTK3; [2],0%
same,%Inh,PDGFRA; [2],36%
same,%Inh,PDGFRB; [2],0%
same,%Inh,PDPK1; [2],0%
same,%Inh,PFTAIRE2; [2],24%
same,%Inh,PFTK1; [2],6%

# From publication PMC5540273 (PLoS ONE, 2017)
